{"source": "PubChem BioAssay AID743282", "about": "(The Scripps Research Institute Molecular Screening Center, 2014)", "note": "Among all 2,000 compounds or so, about 170 (8.5%) were called active.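 How the source made its calls: active means average inhibition above the solvent-only control mean plus 3 SD (cut at about 6% in these data); inactive means the rest.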 A selection follows."}
{"assay": "BODIPY product fluorescence quenching artefacts – biochemical, QFRET, 535nm, artefact control for HGIII-sPLA2 inhibitor project, confirmation (AID 743282);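 further: 0% = DMSO with substrate plus product and 100% = DMSO with substrate alone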", "details": "BODIPY FL product fluorescence interference, at 12.2 µM, active compounds read high"}
{"smiles": "CN(CC(=O)Nc1ccc(N2CCOCC2)cc1)CC(=O)Nc1ccccc1[N+](=O)[O-]", "inhibition": "-3.73% (inactive)"}
{"smiles": "CCCCCCCCCCOC(=O)C[N+](C)(C)CC1CCCCC1O", "note": "(configuration not stated)", "inhibition": "-19.3% (inactive)"}
{"smiles": "Nc1ccc2c(c1)C(O)c1ccc(Cl)cc1-2", "note": "(configuration not stated)", "inhibition": "7% (active)"}
{"smiles": "CC(C(=O)Nc1ccccc1-c1ccccc1)N1CCOCC1", "note": "(configuration not stated)", "inhibition": "-7.3% (inactive)"}
{"smiles": "Cn1c2c(c(=O)n(C)c1=O)C1c3ccccc3OCC1C(C)(C)O2", "note": "(configuration not stated)", "inhibition": "-3.5% (inactive)"}
{"smiles": "c1ccc(C2=Nc3cccc4cccc(c34)N2)cc1", "inhibition": "11.4% (active)"}
{"smiles": "O=C(OC12CC3CC(CC(C3)C1)C2)c1ccc(NCc2cc(O)ccc2O)cc1", "inhibition": "12.9% (active)"}
{"smiles": "COc1ccc2c(c1)c(=Cc1ccc(N(C)C)cc1)c1cc(-c3ccccc3)[n+](C)n12", "inhibition": "-26.7% (inactive)"}
{"smiles": "CCOc1ccc(Br)cc1CSC(=N)N", "inhibition": "-9.39% (inactive)"}
{"smiles": "COc1ccc(C(N)c2csc(NC(=O)Nc3cccc(C(F)(F)F)c3)n2)cc1", "note": "(configuration not stated)", "inhibition": "5.13% (inactive)"}
{"smiles": "Cc1ccc(C2CC(c3cccc(C)c3)n3nc(N)nc3N2)cc1", "note": "(configuration not stated)", "inhibition": "-10.8% (inactive)"}
{"smiles": "O=C(NNC(=S)Nc1ccc(Br)cc1Cl)c1ccco1", "inhibition": "3.75% (inactive)"}
{"smiles": "CCOC(=O)C1(Cc2cccc(OC)c2)CCCN(C(=O)CCSC)C1", "note": "(configuration not stated)", "inhibition": "-20.8% (inactive)"}
{"smiles": "COc1cc(/C=N/n2c(C)n[nH]c2=S)ccc1OCc1ccccc1", "inhibition": "-3.5% (inactive)"}
{"smiles": "CC(C)=CCCC1(C)C=Cc2c(ccc3c2[nH]c2cc(O)c(C)cc23)O1", "note": "(configuration not stated)", "inhibition": "8.94% (active)"}
{"smiles": "CC(Oc1ccc2ccccc2c1)C(=O)NNC(=S)NC(=O)c1ccco1", "note": "(configuration not stated)", "inhibition": "-3.72% (inactive)"}
{"smiles": "N#CC1(Nc2ccc(-c3ccc(Cl)cc3)cc2)CCCC1", "inhibition": "6.64% (active)"}
{"smiles": "C/C(=N\\Nc1ccc(Cl)nn1)c1ccccc1O", "inhibition": "1.8% (inactive)"}
{"smiles": "COCCn1c(SCC(=O)Nc2cc(OC)ccc2OC)nc2c(c1=O)SC(C)C2", "note": "(configuration not stated)", "inhibition": "-17.4% (inactive)"}
{"smiles": "CC(C)(c1ccccc1)c1ccc(OCCN)cc1", "inhibition": "-22.1% (inactive)"}
{"smiles": "Cc1cccc(C)c1NC(=O)CN1C(=O)C(C)Oc2ccccc21", "note": "(configuration not stated)", "inhibition": "-4.96% (inactive)"}
{"smiles": "O=C(/C=C/c1c(Cl)cccc1Cl)NCc1ccccc1", "inhibition": "-0.31% (inactive)"}
{"smiles": "CN(C)c1ccc(NC(=O)NC2CCCCN(Cc3ccc(Cl)cc3)C2=O)cc1", "note": "(configuration not stated)", "inhibition": "-5.22% (inactive)"}
{"smiles": "Cc1ccc2sc(NNC(=O)c3ccc4c(c3)OCCO4)nc2c1C", "inhibition": "3.21% (inactive)"}
{"smiles": "O=C(Nc1cccc(F)c1)c1cc(-c2ccco2)nc2ccccc12", "inhibition": "4.81% (inactive)"}
{"smiles": "COc1cc(NS(=O)(=O)c2ccc3ccccc3c2)c2ncccc2c1", "inhibition": "5.89% (inactive)"}
{"smiles": "O=C(NC(=S)Nc1ncccn1)c1ccccc1Br", "inhibition": "-4.76% (inactive)"}
{"smiles": "CC(NC(=O)COC(=O)Cn1cc(C(F)(F)F)ccc1=O)c1ccccc1", "note": "(configuration not stated)", "inhibition": "-1.38% (inactive)"}
{"smiles": "CCc1cccc(CC)c1NC(=S)NCc1ccc2[nH]c(C)cc2c1", "inhibition": "-0.12% (inactive)"}
{"smiles": "C#CCCCc1nc2ccccc2c(=O)n1N", "inhibition": "-6.82% (inactive)"}
{"smiles": "Cn1cc(Cl)c(C(=O)NNC(=S)Nc2cccc(Cl)c2)n1", "inhibition": "0.3% (inactive)"}
{"smiles": "CC(C)c1cc(C(=O)N/N=C/c2ccoc2)c(O)c(C(C)C)c1", "inhibition": "4.05% (inactive)"}
{"smiles": "Oc1ccc2ccccc2c1N=Nc1nccs1", "inhibition": "18.1% (active)"}
{"smiles": "CC(C)c1ccc(Nc2nnc(SCC(=O)c3nnc(-c4ccccc4)o3)s2)cc1", "inhibition": "-8.04% (inactive)"}
{"smiles": "CC(=O)Oc1ccc2c(c1)C(=O)c1ccccc1C2=O", "inhibition": "-2.62% (inactive)"}
{"smiles": "N=C(N)SCc1cccc2ccccc12", "inhibition": "-8.26% (inactive)"}
{"smiles": "CC1=CC(C)(C)NC(=S)N1c1ccccc1", "inhibition": "-3.33% (inactive)"}
{"smiles": "COC(=O)C(C)n1cnc2c(nnn2-c2ccc(F)cc2)c1=O", "note": "(configuration not stated)", "inhibition": "-6.41% (inactive)"}
{"smiles": "CCNC(=S)Nc1ccc(OC(F)(F)F)cc1", "inhibition": "0.41% (inactive)"}
{"smiles": "CCCCOc1ccc(CSC(=N)N)cc1[N+](=O)[O-]", "inhibition": "-15.6% (inactive)"}
{"smiles": "S=C(NNC(=S)NC1CC2CCC1C2)NC1CC2C=CC1C2", "note": "(configuration not stated)", "inhibition": "3.69% (inactive)"}
{"smiles": "Cc1cccc(NC(=S)NCCN(C2CCCCC2)C2CCCC2)c1", "inhibition": "-19.9% (inactive)"}
{"smiles": "CCOc1ccc2[nH]c(=S)sc2c1", "inhibition": "-2.18% (inactive)"}
{"smiles": "NC(c1csc(NC(=O)Nc2ccccc2Oc2ccccc2)n1)c1ccccc1Cl", "note": "(configuration not stated)", "inhibition": "4.15% (inactive)"}
{"smiles": "COc1ccccc1OCCn1c(SCC(N)=O)nc2ccccc21", "inhibition": "-8.97% (inactive)"}
{"smiles": "Cc1c(NC(=S)NCc2ccc(F)cc2)cccc1[N+](=O)[O-]", "inhibition": "-0.65% (inactive)"}
{"smiles": "NS(=O)(=O)c1ccc(CCNC(=O)NC2CCCCC2)cc1", "inhibition": "-4.36% (inactive)"}
{"smiles": "O=C(NN1C(=O)C2C3C=CC(C3)C2C1=O)c1ccco1", "note": "(configuration not stated)", "inhibition": "-5.42% (inactive)"}
{"smiles": "O=C(COc1ccc(S(=O)(=O)NCc2ccccc2)cc1)N1CCOCC1", "inhibition": "-4.58% (inactive)"}
{"smiles": "Nc1ccc(Nc2ccccc2)cc1", "inhibition": "1.54% (inactive)"}
{"smiles": "Cc1sc2nc(SCC(=O)c3ccc(O)c(O)c3)n(Cc3ccco3)c(=O)c2c1C", "inhibition": "0.57% (inactive)"}
{"smiles": "CC(=O)c1nnn(-c2ccc(Cl)cc2C#N)c1C", "inhibition": "-6.79% (inactive)"}
{"smiles": "O=C(CSc1nc2ccccc2n1Cc1ccccc1)NNC(=S)Nc1ccccc1", "inhibition": "-3.82% (inactive)"}
{"smiles": "O=C1C(=O)N(Cc2ccc(-c3ccsc3)cc2)c2ccc(OC(F)(F)F)cc21", "inhibition": "4.49% (inactive)"}
{"smiles": "CC[C@]1(O)C[C@@H]2CN(CCc3c([nH]c4ccccc34)[C@@](C(=O)OC)(c3cc4c(cc3OC)N(C)[C@H]3[C@@](O)(C(=O)OC)[C@H](OC(C)=O)[C@]5(CC)C=CCN6CC[C@]43[C@@H]65)C2)C1", "inhibition": "-25% (inactive)"}
{"smiles": "COc1cc(OC)cc(C2=Cc3ccccc3C(CC(=O)c3ccco3)N2c2ccc(-c3cnc(OC)nc3)cc2)c1", "note": "(configuration not stated)", "inhibition": "-14% (inactive)"}
{"smiles": "COc1ccc(C(=O)NNC(=S)NC(=O)c2ccccc2)cc1", "inhibition": "-1.93% (inactive)"}
{"smiles": "COc1ccnc(NC(=S)N2CCN(c3ncc(C(F)(F)F)cc3Cl)CC2)c1", "inhibition": "-6.49% (inactive)"}
{"smiles": "CSc1ccc(NC(=O)/C=C/C(=O)O)cc1", "inhibition": "-8.22% (inactive)"}
{"smiles": "CCOC12CC(C)(C)CC(C)(CC3=C1C(=O)CC(C)(C)C3)C2", "note": "(configuration not stated)", "inhibition": "-12.7% (inactive)"}
{"smiles": "C=CCn1c(C23CC4CC(CC(C4)C2)C3)n[nH]c1=S", "inhibition": "-2.58% (inactive)"}
{"smiles": "CSC1=NN(c2ccccc2)CN(c2ccccc2)N1C", "inhibition": "4.75% (inactive)"}
